Shown are actives, neighbours in structure and some others; about 3.7% of the full set was active somewhere.
B2AR arrestin: qHTS assay of beta-arrestin-biased ligands of beta2-adrenergic receptor; Potency, µM (doses to about 46.1 µM), for inactives: at the top dose activation, hits mostly activators; Beta-2 adrenergic receptor (Homo sapiens), P07550; 330,000 compounds, 0.02% hits; beta-arrestin recruitment to beta2AR, cell-based reporter;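 note: potency is the fitted concentration of half-maximal effect; 0% = DMSO controls and full agonism = EC100 isoproterenol or metaproterenol; nearly all actives have a fitted effect of over 65% in size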
PTHR1 ag: qHTS for PTHR1 Agonists: Primary Screen | 410,000 compounds, 0.075% hits | Parathyroid hormone/parathyroid hormone-related peptide receptor (Homo sapiens), Q03431 | HEK293 GP2 PTHR1 cells, GloSensor cAMP luminescence, 1 h | Potency, µM (highest dose often 115 µM), for inactives: at the top dose activation, hits mostly activators | AID 743266, 2014; note: potency is the fitted concentration of half-maximal effect; nearly all actives have a fitted effect of over 55% in size
Target sequence (Q03431 whole entry, looked up): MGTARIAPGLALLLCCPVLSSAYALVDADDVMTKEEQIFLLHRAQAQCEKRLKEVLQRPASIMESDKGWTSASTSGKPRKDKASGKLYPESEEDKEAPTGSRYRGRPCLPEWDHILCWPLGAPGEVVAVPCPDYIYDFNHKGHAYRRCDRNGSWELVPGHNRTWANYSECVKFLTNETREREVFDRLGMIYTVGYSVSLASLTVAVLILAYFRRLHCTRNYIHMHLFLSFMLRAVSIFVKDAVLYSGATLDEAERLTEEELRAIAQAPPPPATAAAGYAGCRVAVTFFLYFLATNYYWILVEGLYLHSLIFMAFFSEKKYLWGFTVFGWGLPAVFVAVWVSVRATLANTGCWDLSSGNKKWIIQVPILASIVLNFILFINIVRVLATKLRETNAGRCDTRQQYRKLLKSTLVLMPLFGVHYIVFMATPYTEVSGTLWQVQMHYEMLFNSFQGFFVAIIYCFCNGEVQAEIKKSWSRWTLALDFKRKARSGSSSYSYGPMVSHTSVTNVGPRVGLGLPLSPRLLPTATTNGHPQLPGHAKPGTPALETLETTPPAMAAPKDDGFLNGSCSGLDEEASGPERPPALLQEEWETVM
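HEK-293-derived GP2 cells expressing PTHR1 and a GloSensor cAMP reporter, 3,000/well, plated overnight, given luciferin plus IBMX (each 0.5 mM as added) for 1 h at 37 °C, then compound for 1 h at 37 °C. Luminescence was read after 15 min at room temperature.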
RGS4 inh: Inhibitors of Regulator of G Protein Signaling (RGS) 4: qHTS | Transcreener GDP fluorescence polarization, RGS4-accelerated GTP hydrolysis | Potency, µM (doses to about 114 µM), for inactives: at the top dose activity change, negative = inhibition, actives largely listed as inhibitors | 390,000 compounds, 0.039% hits | AID 504845, 2011; note: potency is the fitted concentration of half-maximal effect; % is set by controls: 0 for no effect and ±100 for the full control effect; nearly all actives have a fitted effect of over 75% in size
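MLSMR compounds (23 nl, pin-transferred) preincubated 10 min at room temperature with a 500nM (2x) first reagent, then RGS4 at 900nM (2x) plus Transcreener GDP mix added; fluorescence polarization (620/688 nm) read before and after 90 min at 30 °C.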
D3 antag: qHTS of D3 Dopamine Receptor Antagonist: qHTS. D(3) dopamine receptor (Homo sapiens), P35462. D3R cells, DiscoveRx beta-arrestin luminescence, antagonist mode; stronger effect = lower value. max response, negative = inhibition, %. 360,000 compounds, 2.5% hits; in the data active = max response below about -50%; inconclusive = no clear call, values can overlap the other calls; note: % is set by controls: 0 for no effect and ±100 for the full control effect
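Cells plated overnight at 1500 cells/well, then exposed to library compounds with dopamine controls for 90 minutes at 37 degrees C. DiscoveRx reagent added for 30–60 minutes at room temperature; luminescence read, quantitative HTS format.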
BRCA1 expr act: qHTS Assay to Identify Small Molecule Activators of BRCA1 Expression | Potency, µM (highest dose often 46.1 µM), for the others: top-dose activation, most hits filed as activators | MCF7-BRCA1-FFLuc reporter, luminescence, 48 h; response scale: scaled: vehicle 0%, 10 µM genistein 100% | 380,000 compounds, 1.1% hits; note: potency is the fitted concentration of half-maximal effect; nearly all actives have a fitted effect of over 80% in size
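Quantitative HTS in MCF7 cells stably reporting BRCA1 expression via firefly luciferase. Compound treatment lasts 48 h at 37 °C in phenol-red free MEM. Activation is expressed relative to genistein at 10 microM and DMSO.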
D3 ag: qHTS of D3 Dopamine Receptor Agonist: qHTS; D(3) dopamine receptor (Homo sapiens), P35462; D3R DiscoveRx beta-arrestin cells, luminescence, 90 min; max activation, %; 410,000 compounds, 0.58% hits; AID 652048, 2013; in the data active = max activation above about 30%; note: 0% is about no effect
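Agonist mode: compounds and dopamine controls were applied to plated cells for 90 min at 37 degrees C after an overnight attachment at 1500 cells/well. Luminescent read-out followed 30 - 60 minutes at room temperature with DiscoveRx detection reagent.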
An asterisk follows results filed as active; i = inactive; ? = inconclusive; / = not tested or not shown; [ ] = dose if it differs, or a comment. Unless noted, calls come from the whole dose curve; as a rule, active = well fitted curve in the direction sought with a large enough effect; inconclusive = small, poorly fitted or top-dose-only effect, or another doubt; inactive = no such curve, though single readings can be large; an effect the other way counts as inactive or inconclusive.

SMILES | B2AR arrestin | PTHR1 ag | RGS4 inh | D3 antag | BRCA1 expr act | D3 ag
O=C(NCc1ccco1)c1ccc2c(c1)N(Cc1ccc(Cl)cc1)C(=O)c1ccccc1S2=O (stereo not given) | / | -1% | -12% | / | -17% | -12
O=C(CCc1ccccc1)OCC(=O)c1cccc([N+](=O)[O-])c1 | 0% | -3% | 9% | -7 | -3% | -6
c1ccc(CN2CCN(CCN3CCn4c3nc3ccccc34)CC2)cc1 | -1% | i | -14% | -72* | -13% | 1
COc1ccccc1CNC(=O)C[C@@H]1C[C@H]2c3cc(N(C)C)ccc3O[C@H]2[C@H](CO)O1 | / | -9% | / | 13 | -1% | 3
Cc1cccc(OCC(=O)N2CCC(c3ccccc3)C2)c1 (stereo not given) | 0% | -13%[57.5 µM] | 15% | -29 | 7.9µM* | -13
CCOc1ccc(S(=O)(=O)NCC(c2ccco2)S(=O)(=O)c2ccc(F)cc2)cc1 (stereo not given) | / | -17% | 14% | / | / | 4
COc1ccc(C(=O)Nc2ccccc2C(=O)Nc2cccc(C)n2)cc1 | -1% | -18% | -41% | -1 | 58% | 7
Cc1cn2c(=O)cc(COC(=O)c3cccc(NC(=O)COc4ccccc4)c3)nc2s1 | / | -10% | -27% | / | / | -2
COc1ccc(C(=O)c2c(-c3ccc(OC)cc3)oc3ccc(-c4cc(OC)c(OC)c(OC)c4)cc23)cc1 | / | -40% | 22% | 62 | -3% | 22
Fc1ccc(N/N=C/c2ccncc2)c(F)c1 | 0% | -16% | 0% | -1 | 14µM* | -6
COc1ccc(S(=O)(=O)N2CCCCCC2)cc1C(=O)NCc1cccs1 | 0% | -34% | -4% | 0 | -22% | -5
O=C(Nc1cccc(S(=O)(=O)N2CCOCC2)c1)c1ccc(=O)[nH]c1 | -1% | 19% | -30% | -8 | 6% | -2
Cc1ccnc(NC(=O)CCC(=O)N(CC(=O)NC(C)(C)C)c2ccc3c(c2)OCCO3)c1 | 0% | i | -14% | 0 | -9% | -12
COc1cccc(N2CC(NC(=O)COc3ccccc3F)CC2=O)c1 (stereo not given) | / | i | 15% | / | / | -9
S=C(NCCc1ccccc1)NC1CCCCCC1 | 0% | -9%[57.5 µM] | 27% | 3 | ? | -1
CC1(C)CC(=O)C(C(C#Cc2ccccc2)C2=C(O)CC(C)(C)CC2=O)=C(O)C1 | -2% | -2%[57.5 µM] | ? | -8 | 17% | -10
Cc1cc(C)nc(N2N=C(C(F)(F)F)CC2=O)n1 | 0% | -5% | 28% | -7 | 7% | -2
COc1ccc(C(=O)N2CCCC(C)(C(=O)NS(=O)(=O)C3CC3)C2)cc1 (stereo not given) | / | -10% | / | -53* | -3% | -13
Cc1ccc(C(C)C)c(OCCN(C)C)c1 | 0% | -23% | -1% | -75* | 2% | -7
Cc1ccc2nc(C)c(C(=O)N/N=C/c3ccc(N4CCOCC4)cc3)cc2c1 | -2% | i | -12% | -6 | 20% | 31*
COc1ccc(NC(=O)C2Cc3c(-c4cccc(NC(C)=O)c4)ccnc3O2)cc1 (stereo not given) | / | -19% | / | -58* | -34% | -7
CCc1nc2c(OCC=C(C)C)cccn2c1N(C)C(=O)c1ccccc1F | / | -1% | / | 14 | 0% | 6
CCCCCCCCCC[n+]1cccc2cc(Cl)ccc21 | / | / | / | / | -71% | /
Cn1nccc1-c1coc2c(C(=O)NCc3ccccc3)cccc12 | / | i | / | -18 | 52% | -2
COCC(=O)N1CCC(Oc2ccc(C(=O)NC3CCOC(C)(C)C3)cc2)CC1 (stereo not given) | 0% | -17% | 19% | -16 | -3% | -7
SMILES | B2AR arrestin | PTHR1 ag | RGS4 inh | D3 antag | BRCA1 expr act | D3 ag
O=C(c1ccccc1)c1cn[nH]c1-c1ccccc1O | 0% | i | 5% | -1 | 3% | -1
COC(=O)c1c(-c2ccc(S(C)(=O)=O)cc2)sc2ccc(OC)cc12 | 0% | -51% | ? | 0 | 4.5µM* | 22
CC(C)(C)NC(=O)COC(=O)CNC(=O)C1CCCCC1 | / | / | 23% | / | 5% | /
c1ccc(CCc2nc3ccccc3[nH]2)cc1 | -1% | i | 0% | -24 | 6.3µM* | -3
O=C(CN1C(=O)COc2ccc(S(=O)(=O)N3CCCCCC3)cc21)N1CCN(c2cccc(Cl)c2)CC1 | / | -27% | -1% | / | 0% | -15
O=C(NCCCCNCCCNC(=O)c1ccccc1)c1ccccc1 | 0% | -17% | 24% | -51* | 7% | -58
CCCCC(O)c1ccccc1 (stereo not given) | / | / | / | / | / | 0
CCC1(C)Nc2ccccc2C(=O)N1O (stereo not given) | ? | -9%[57.5 µM] | -3% | 0 | -53% | -11
O=C(Cn1nnc(-c2ccccc2-n2cnnn2)n1)NCc1ccccc1 | 0% | ? | 3% | -109* | 27% | -3
O=C(N=C1N=C2C=CC=CN2Cc2ccccc21)c1ccc(S(=O)(=O)N2CCCC2)cc1 | 0% | -13% | 9% | -13 | ? | -17
COc1ccccc1C(NC(=O)C1CCN(CCOc2ccc(Cl)cc2Cl)CC1)c1ccccn1 (stereo not given) | / | -17% | / | ? | -11% | -13
CCOC(=O)C1(CC2CC2)CCN(Cc2ccc(C(=O)OC)cc2)CC1 | 0% | i | 32% | -120* | -7% | -22
O=S1(=O)C[C@H](N2CCC[C@@H]2CO)[C@@H](COCc2ccccc2)N1 | / | -20% | / | 6 | 3% | 3
CC1CCCN(CC(=O)Nc2ccc(S(=O)(=O)N3C(C)CCCC3C)cc2)C1 (stereo not given) | / | -10% | / | -51* | -4% | -2
C/C(=C\c1ccccc1)C(=O)Nc1nccs1 | 0% | -5% | 15% | -14 | 3.2µM* | -2
CC(=O)N(C1=C(Cl)C(=O)c2ccccc2C1=O)C1CCCCC1 | 0% | -16% | -141% | -85* | -91% | -41

Screens: PubChem, National Center for Advancing Translational Sciences (NCATS)
